Screens: PubChem BioAssay, National Center for Advancing Translational Sciences (NCATS)
RORgamma inh – qHTS for inhibitors of ROR gamma transcriptional activity. Nuclear receptor ROR-gamma (Mus musculus), P51450. Drosophila S2 Gal4-RORgamma UAS-luciferase reporter, 20 h. Potency, µM (highest dose often 53.6 µM), inactives show at the highest dose activity change, negative = inhibition, most hits filed as inhibitors. hit rate 5.4% among 310,000; note: nearly all actives have a fitted effect of over 60% in size
Target sequence (P51450 whole entry, looked up, the tested form may be a part): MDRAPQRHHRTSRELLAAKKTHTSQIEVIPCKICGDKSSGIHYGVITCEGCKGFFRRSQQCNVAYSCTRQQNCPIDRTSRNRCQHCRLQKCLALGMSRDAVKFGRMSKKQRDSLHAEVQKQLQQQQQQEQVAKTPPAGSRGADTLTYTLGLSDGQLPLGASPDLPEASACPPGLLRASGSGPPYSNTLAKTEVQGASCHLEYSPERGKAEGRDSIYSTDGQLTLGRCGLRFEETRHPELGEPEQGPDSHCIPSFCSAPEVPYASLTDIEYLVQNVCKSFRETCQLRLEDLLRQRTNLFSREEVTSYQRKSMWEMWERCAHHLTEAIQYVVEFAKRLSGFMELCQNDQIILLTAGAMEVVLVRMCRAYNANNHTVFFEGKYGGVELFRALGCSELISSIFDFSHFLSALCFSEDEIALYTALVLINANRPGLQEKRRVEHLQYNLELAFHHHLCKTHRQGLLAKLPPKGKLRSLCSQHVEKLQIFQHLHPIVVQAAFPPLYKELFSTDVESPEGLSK
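Drosophila S2 cells stably expressing Gal4-DBD/mouse RORγ fusion under metallothionein promoter plus UAS-luciferase; compound 1 h, then 700 uM CuSO4 induction for 20 h at ambient temperature; inhibition read as reduced luminescence.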
KinaseGlo FLuc – Counterscreen for Luciferase (Kinase-Glo TM) Inhibition; hit rate 0.28% among 200,000; Potency, µM (highest dose often 38.3 µM), for the others: at the top dose activity change, negative = inhibition, hits mostly inhibitors; Luciferin 4-monooxygenase (Photuris pensylvanica), Q27757; AID 1379, 2008; Kinase-Glo luciferase, ATP luminescence, 8 min; note: nearly all actives have a fitted effect of over 60% in size
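Compound is pinned into ATP-containing buffer (10 uM ATP, imidazole pH 7.2, 7 mM MgCl2). Kinase-Glo luciferase reagent is then added. Light output is recorded following an 8-min room-temperature incubation.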
VP16 counter – VP16 counterscreen qHTS for inhibitors of ROR gamma transcriptional activity; AID 2546, 2010; hit rate 3.5% among 310,000; Drosophila S2 Gal4-VP16 UAS-luciferase, luminescence, 20 h; Potency, µM (doses to about 53.6 µM), for inactives: top-dose activity, negative = inhibition, usual class: inhibitors;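 note: Gal4-VP16 expression switched on by copper sulfate through the metallothionein promoter; nearly all actives have a fitted effect of over 50% in size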
* = called active by the depositor; ? = inconclusive; / = not tested or not shown; [ ] = remark or other dose. Most compounds without a hit are left out; they make up all but 6.4% or so of the library. Calls come from the whole dose curve; as a rule, active = well fitted curve in the direction sought with a large enough effect; inconclusive = small, poorly fitted or top-dose-only effect, or another doubt; inactive = no such curve, though single readings can be large; an effect the other way counts as inactive or inconclusive. % is set by controls: 0 for no effect and ±100 for the full control effect; potency is the fitted concentration of half-maximal effect.

SMILES	RORgamma inh	KinaseGlo FLuc	VP16 counter
CO/N=C(\C)CCN1CCCc2nc(C)c(C)cc21	9%[10 µM]	/	-3%[10 µM]
CNC(=S)N1N=C(c2ccc(C)cc2)CC1c1ccc(OC)cc1 (stereo not given)	11µM*	1%	-29%
CN(C(=O)c1ccc(OC2CCN(C(=O)c3cccnc3)CC2)cc1)C1CCCCC1	30%	-6%	6%
O=S(=O)(c1ccccc1)N1CCN(C(=S)Nc2ccc(F)cc2)CC1	-15%[10 µM]	1%	2%
CC(=O)N/N=C/c1cc(C(C)(C)C)cc(/C=N/NC(C)=O)c1O	2.8µM*	-5%	14µM*
O=C(NC(=S)Nc1nc(-c2ccccc2)cs1)c1cncc(Br)c1	1.6µM*	-1%	?
COc1ccc(-c2cc(C(F)(F)F)nc(S(=O)(=O)CCCC(=O)Nc3cccc(O)c3)n2)cc1OC	10µM*	/	11µM*
COc1ccc2[nH]cc(CCNc3ccnc(-c4ccccc4Cl)n3)c2c1	-10%	/	3%
Oc1ccc2ccccc2c1C=NCc1cn2ccsc2n1	?	1%	13µM*
CCc1ccc(NC(=O)CSc2nnc(-c3cnccn3)n2C)cc1	-17%	/	0%
Cc1ccc(-n2c(SCC(N)=O)nc3c(c2=O)C2(CCCC2)Cc2ccccc2-3)cc1	27%	5%	?
CCCN1C(=O)/C(=C\c2ccncc2)SC1=Nc1ccccc1	35%	-6%	-6%
CC(C)c1ccc(CN2CCSCC2)cc1	-1%	/	0%
Cc1ccc(C(=O)Nc2ccc3c(c2)OCO3)cc1NC(=O)c1ccco1	2%	2%	-11%
Cc1cc(C)c(S(=O)(=O)NCC2CCC(C(=O)NCc3ccccn3)CC2)c(C)c1 (stereo not given)	17%	/	-13%
Cc1cc(NC(=O)CCN2C(=O)/C(=C\c3ccccc3Cl)SC2=S)no1	-29%	-2%	-14%
COC(=O)c1ccc(NC(=O)NC2CCCCC2)cc1	9%	-2%	6%
CCCOC(=O)c1c(NC(=O)CCC(=O)O)sc2c1CCCCC2	8%	0%	5%
COc1ccc(NC(=S)Nc2ncccc2C)c(OC)c1	3.2µM*	-6%	10µM*
Cc1ccc(NC(=S)NC(=O)/C=C/c2ccco2)c(O)c1	8.9µM*	-1%	?
O=c1[nH]c2ccc(Cl)cc2c(-c2ccccc2)c1SC(=S)N1CCOCC1	1µM*	17%	4.5µM*
COc1ccccc1N(CC(=O)NC1CCCC1)C(=O)c1oc(C(C)(C)C)cc1C	13µM*	5%	-2%
COc1ccc(C)cc1Nc1nc(N)c2ccccc2n1	29%	/	-1%
CC1CCC(NC(=O)Cn2c(=O)oc3ccccc32)CC1 (stereo not given)	-10%	/	0%
CCCC(=O)NC(=S)Nc1cccc(NC(=O)c2ccccc2)c1	?	-1%	3.5µM*
SMILES	RORgamma inh	KinaseGlo FLuc	VP16 counter
Cc1ccc(CS(=O)(=O)Cc2ccc(C(=O)NCCCN3CC(C)CC(C)C3)o2)cc1 (stereo not given)	-6%	/	2%
COc1ccc(-n2c(-c3ccc(C)cc3)n[nH]c2=S)cc1	1.4µM*	-2%	3.2µM*
COc1ccc(Cl)cc1NC(=O)CCS(=O)(=O)c1ccc(C)cc1	36%	/	-4%
Cc1ccc(C(C(=O)NC2CCCC2)N(C(=O)c2csnn2)c2ccccc2)o1 (stereo not given)	2%	/	8%
Cn1c(=O)c([N+](=O)[O-])c(-n2ccnc2)c2ccccc21	?	7%	7.9µM*
CCNc1ncc2nc(CCc3ccccc3)c(=O)n(Cc3ccc(F)cc3)c2n1	-20%	/	5%
CCc1ccc2c(c1)cc(CN(C(=S)Nc1cccc(C)c1)C1CC1)c1nnnn12	6.3µM*	-1%	10%
COC(C)=O	5%	/	5%
O=C(Nc1ccccc1C(=O)NCc1ccccc1)C1=CSCCO1	-2%	/	5%
Cc1ccc2nc(-c3ccc(NS(=O)(=O)c4ccc(F)cc4)cc3)sc2c1	/	-3%	/
COc1cc(C(=O)/C=C/c2cccnc2)ccc1O	10µM*	/	?
O=C(NCCc1ccccn1)c1cc2ccccc2o1	-1%	/	-9%
CC(C)NC(=S)NC(=O)c1ccc(Cl)cc1Cl	8.9µM*	-2%	10µM*
CCCCn1c(-c2ccco2)n[nH]c1=S	4.5µM*	1%	7.1µM*
COc1ccc(/C=C2/NC(=O)N(CC(=O)Nc3cccc(C)c3)C2=O)cc1O	3%	3%	9%[10 µM]
COc1ccc(/C=C/C(=O)c2ccc(OC)cc2OC)cc1	13%	/	-6%
CCN1C(=O)/C(=C\c2ccncc2)SC1=Nc1ccc(C)c(C)c1	11µM*	-2%	?
COc1ccc(OC)c(NC(=O)c2cccc(NC(=O)c3ccccc3)c2)c1	37%	/	7%
CC(=O)N1CCN(C(=O)CCC(=O)O)CC1	28%	/	-1%
C=CCNC(=O)c1ccc2c(=O)n(CCCN3CCCC3=O)c(=S)[nH]c2c1	36%	-1%	-4%[10 µM]
O=C(COCC(=O)Nc1cccc(C(F)(F)F)c1)Nc1cccc(C(F)(F)F)c1	22µM*	-4%	?
OCCCNC(=S)NC1CCCC1	-6%	3%	-3%
Cc1ccc(N(CCC#N)C(=O)CN2C(=O)NC(Cc3ccccc3)C2=O)cc1 (stereo not given)	14%	5%	-18%
Fc1ccccc1CNC(=S)NC1CCCCC1	5µM*	/	7.9µM*
Cc1noc(C)c1-c1nc(Nc2ccc(F)cc2)c2ccccc2n1	19%	/	1%
SMILES	RORgamma inh	KinaseGlo FLuc	VP16 counter
S=C(Nc1ccc(Br)cc1)N1CCN(c2ccccn2)CC1	11µM*	/	?
C#CCN1c2ccccc2Sc2cccnc21	-2%	/	0%
O=C1c2cccc3c([N+](=O)[O-])ccc(c23)C(=O)N1c1ccccn1	1%	-6%	-8%
COc1ccc(OC)c(CN2CCN(Cc3cccc4ccccc34)CC2)c1	-3%	-1%	10%
CCOC(=O)N1CCN(C(=O)c2ccc(Cn3c(=S)[nH]c4ccc(Br)cc4c3=O)cc2)CC1	?	/	14µM*
Cc1c(/C=N/NC(=O)c2sc3ccccc3c2Cl)cnn1C	2µM*	-4%	11µM*
O=c1c(-c2ccccc2)nc2cnc(N3CCOCC3)nc2n1CCc1ccccc1	-22%	/	-3%
O=C(c1cc(=O)[nH]c2ccccc12)N1CCN(c2cccc(C(F)(F)F)c2)CC1	2%	4%	8%
CCC(=O)NNc1ncnc2ccccc12	12%	-1%	-1%
C#C[C@]1(O)CC[C@@H]2[C@H]3CCC4=CC(=O)CC[C@H]4[C@H]3C(=C)C[C@@]21CC	-14%	/	-14%
COc1ccc(CNC(=O)C/C(C)=N/NC(=O)COc2ccccc2)cc1	0%	1%	-10%
CCOC(=O)C1CCCN(C(=O)CCNS(=O)(=O)c2cc(Br)cnc2N)C1 (stereo not given)	3%	/	2%
